Pf growth 96h = P. falciparum growth inhibition at 96 hour, primary screen for plastid delayed-death inhibitors. P. falciparum luciferase reporter growth, 96 h. Potency, µM (titrated, usually from 28.7 µM), for the others: top-dose activity change, negative = inhibition, usual class: inhibitors. 6.9% of 320,000 active; also: potency is read from the fitted curve at half-maximal effect; % is scaled to controls: 0 for no effect and ±100 for the full control effect
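Plates of compound plus infected erythrocytes (2% hematocrit, 0.05% parasitemia final) incubate 96 hours, 37 C, 5% CO2. Detection reagent added; reduced luminescence from the parasites' luciferase reporter flags inhibition.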
CHX counter = counter-screen for Shiga toxin inhibitors: cycloheximide protein synthesis inhibition; cell reporter, cycloheximide protein synthesis inhibition counterscreen; 12% of 300,000 active; max response, %; in the data active = max response mostly above about 13%, no sharp cut-off; inactive = mostly below about 14%; also: read at 38.3 µM for the half of the compounds with a filed dose; 0% is about no effect
AMA1 RON2 block = disrupts binding of P. falciparum AMA1 to RON2; 0.2% of 360,000 active; Potency, µM (titrated, usually from 58.2 µM), for the others: at the top dose activity change, negative = inhibition, usual class: inhibitors; AlphaScreen AMA1-biotinylated RON2 peptide binding; AID 720542;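 also: potency is read from the fitted curve at half-maximal effect; 0% = vehicle wells and -100% = peptide control; nearly all actives have a fitted effect of over 45% in size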
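AMA1 (3D7) with his tag at 25 nM final met compounds first, then biotinylated RON2 peptide at 25 nM; detection used donor plus acceptor beads, 10 µg/mL apiece, read by AlphaScreen after 30 min at room temperature.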
SARS PLpro yeast = blocks SARS-CoV papain-like protease in a yeast assay; S. cerevisiae expressing SARS-CoV PLpro, growth rescue; Potency, µM (titrated, usually from 32.9 µM), for the others: at the highest dose activity, positive = growth rescue, actives largely listed as activators; 0.19% of 330,000 active; AID 485353; calls by dose curve; also: potency is read from the fitted curve at half-maximal effect; 0% is about no effect; nearly all actives have a fitted effect of over 55% in size
Pf growth 48h = P. falciparum growth inhibition at 48 hours (one generation) | P. falciparum luciferase growth in erythrocytes, 48 h | Potency, µM (titrated, usually from 28.7 µM), for the others: at the highest dose activity change, negative = inhibition, hits mostly inhibitors | 5.9% of 310,000 active; also: potency is read from the fitted curve at half-maximal effect; % is scaled to controls: 0 for no effect and ±100 for the full control effect
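Cell-based growth assay: transgenic P. falciparum expressing firefly luciferase, cultured in red cells within RPMI 1640 containing 0.5% w/v Albumax, 24 mM bicarbonate and gentamycin. A drop in luciferase activity indicates inhibition.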
Shiga inhibitor = inhibitors of Shiga toxin in Vero cells | inhibition, % at 38.7 µM | Vero cells, Shiga toxin protein synthesis inhibition reporter | 9.2% of 290,000 active; in the data active = inhibition mostly above about 28%, no sharp cut-off; inactive = mostly below about 43%; also: 0% is about no effect
Active calls of the source: *; i = inactive; ? = inconclusive; · = no result shown; + = active, no number; [ ] = dose if it differs, or a comment. Most compounds without a hit are left out; they make up all but 19% or so of the library. Unless noted, calls follow the shape of the dose curve; as a rule, active = well fitted curve in the direction sought with a large enough effect; inconclusive = small, poorly fitted or top-dose-only effect, or another doubt; inactive = no such curve, though single readings can be large; an effect the other way counts as inactive or inconclusive.

SMILES	Pf growth 96h	CHX counter	AMA1 RON2 block	SARS PLpro yeast	Pf growth 48h	Shiga inhibitor
COc1ccccc1C(=O)Nc1nnc(SCC(=O)NCc2ccco2)s1	114.5%	43.3*	8.2%	-0.2%	214.7%	62.8*
Cc1ccc(CNC(=O)CCCc2ccccc2)cc1	23.1%	26.8	8.0%	-1.0%	23.7%	2.6
CCc1ccc(-c2nn(Cc3ccccc3)cc2/C=C/C(=O)O)cc1	·	-3.3	-0.6%	-1.5%	8.8%	1.2
O=C(NC1CCN(Cc2ccccc2)CC1)c1ccccc1NS(=O)(=O)c1ccc(F)c(F)c1	·	·	7.8%	·	·	·
CC(=O)c1ccc(Nc2nc(C(N)CC(C)C)cs2)cc1 (stereo not given)	·	·	65.6%	·	·	·
O=C(NCCc1c[nH]c2ccccc12)c1ccc(Br)o1	·	·	2.8%[11.6 µM]	-8.1%	·	·
CC1CCN(C(=O)CSc2nnc(-c3ccco3)o2)CC1	-1.1%	-2.8	-1.3%	0.0%	·	-2.3
Cc1ccc(S(=O)(=O)Nc2csc(C)c2C(=O)O)cc1	5.6%	-1.9	22.7%	0.0%	-0.1%	-10.3
COc1cc(CCC(=O)N2CCN(S(=O)(=O)c3ccc(C)cc3)CC2)cc(OC)c1OC	?	·	3.6%	-5.9%	5.22µM*	·
O=C1c2cccc3cc([N+](=O)[O-])cc(c23)C(=O)N1/N=C/c1ccc(O)cc1O	?	15.1	74.2%	-6.5%	11.7µM*	17.3
Cc1ccc(CSCc2ccc(C(=O)NC3CC3)o2)cc1	?	18.4	-11.8%	-5.0%	1.17µM*	29.5
COc1cccc(-c2nc3sc4c(c3c(=O)[nH]2)CCCCC4)c1	448.1%	21.0*	0.7%	7.9%	348.7%	75.0*
CCOc1cccc(NC(=O)C2CC(=O)N(C)C(=Nc3ccccc3)S2)c1 (stereo not given)	3.7µM*	-5.0	-17.9%	0.9%	?	-13.1
Cc1ccc2nc(NC(=O)c3ccccn3)sc2c1	?	-7.4	76.4%	15.0%	7.2%	-11.3
Cc1c(C(=O)Nc2ccc(OC(F)(F)F)cc2)sc2nc3n(c(=O)c12)CCC3	-11.7%	-4.6	6.4%	-23.4%	-9.0%	-2.8
COCc1nc2sc3c(c2c(=O)[nH]1)CCCC3	18.4%	16.6*	-9.9%	-74.2%	5.7%	22.5
Cc1csc(NC(=O)c2nc3nccc(C)n3n2)n1	·	18.3*	28.2%	-2.1%	152.2%	71.9*
COc1ccccc1OCC(=O)Nc1cc(S(=O)(=O)N2CCOCC2)ccc1N1CCCCC1	·	·	-8.5%	-10.0%	·	·
O=C(Nc1ccccc1N1CCOCC1)c1ccc(S(=O)(=O)NCc2ccco2)cc1	64.6%	-2.8	-11.6%	3.0%	16.4%	56.0
CCc1cc(=O)oc2c3c(cc(OCC(=O)NCCCOC)c12)OC(C)(C)CC3	0.0%	-3.2	-0.4%	-1.0%	0.0%	3.8
CCCNC(=O)[C@@H]1CCCN1C(=O)[C@@H]1Cc2ccccc2CN1	19.4%	1.0	3.1%	0.2%	0.5%[0.00184 µM]	-3.8
CC(C)Cn1cc(C(=O)NCC2CCCO2)c2c3ccccc3n(C)c2c1=O (stereo not given)	-41.2%	5.2	7.4%	-13.4%	13.1µM*	2.7
CCOC(=O)N1CCC(NC(=O)c2cc(C(=O)NC3CCN(Cc4ccccc4)CC3)ccc2CO)CC1	10.4µM*	-1.7	35.0%	1.7%	16.0%	27.4
Cc1ccccc1OCC(=O)OCC(=O)NC1CCCCCC1	24.4%	·	-7.1%	-0.9%	1.8%	·
CC(Oc1cccnc1[N+](=O)[O-])C(=O)Nc1ccc(Cl)cn1 (stereo not given)	2.3%	·	2.4%	8.0%[6.58 µM]	-6.6%	·
SMILES	Pf growth 96h	CHX counter	AMA1 RON2 block	SARS PLpro yeast	Pf growth 48h	Shiga inhibitor
CCC(OC(=O)CN1C(=O)C(=O)c2ccccc21)C(=O)Nc1ccccc1OC (stereo not given)	?	-6.2	-6.2%	9.1%	-0.4%	-5.2
CN(Cc1nc2ccccc2c(=O)[nH]1)C(=O)C1CC(=O)N(c2cccc3ccccc23)C1 (stereo not given)	·	·	25.8%	3.6%	·	·
CCOC(=O)C1CCCN(C(=O)c2ccc(NS(=O)(=O)c3ccc4[nH]c(=O)[nH]c4c3)cc2)C1 (stereo not given)	5.86µM*	·	-14.3%	-2.3%	?	·
COc1ccccc1NC(=O)c1ccc(COc2ccccc2OC)cc1	·	·	4.6%	·	·	·
CN(Cc1ccc(Cl)cc1)C(=O)c1ccc2ccccc2n1	0.0%	-2.7	5.3%	-0.3%	30.8%	-8.1
O=C(NCc1ccncc1)[C@@H]1CCCN1C(=O)[C@H]1CCCN1C(=O)c1c(F)cccc1F	·	·	-1.5%	·	·	·
Cc1csc(CNC(=O)CC2C(=O)NCCN2Cc2ccc(F)cc2Cl)n1 (stereo not given)	-1.5%	-2.2	41.5%	9.4%	2.1%	-2.9
Oc1ccccc1Nc1nc(NCC2CCCO2)c2ccccc2n1 (stereo not given)	?	-3.8	25.3%	0.3%	2.33µM*	16.5
Cc1cccc(NC(=O)CN2C(=O)N/C(=C\c3ccc(N4CCOCC4)cc3)C2=O)c1	?	39.2*	15.1%	-4.5%	45.4%	68.2*
Cc1ccc(/C=N/Nc2cccc(C(=O)O)c2)s1	i	86.2*	-16.5%	3.9%	338.1%	126.1*
Cc1cc(C(=O)NC2CC(C)(C)Cc3c2cnn3-c2ccccc2C)c(C)o1 (stereo not given)	8.7%	9.3	-10.6%	1.2%	?	9.1
CC(=O)Nc1ccc(S(=O)(=O)Nc2nccc(C)n2)cc1	?	-3.4	0.0%	-1.1%	67.3%	22.6
CC1CCCCC1NC(=O)CSc1nc2ccccc2[nH]1 (stereo not given)	-14.9%	-1.8	4.7%	-1.9%	-10.3%	28.1
COc1ccc(Cc2noc(CN3CCN(Cc4csc(C)n4)CC3)n2)cc1OC	19.7%	-1.4	22.3%	-0.4%	-6.4%	-18.7
CN(CC(=O)Nc1ccccc1Br)C(=O)CCC1CCCC1	?	56.8*	-1.9%	2.0%	15.1%	44.9*
COc1ccccc1CCNC(=O)C(=O)c1cn(CC(=O)N2CCCC2)c2ccccc12	?	33.4*	2.5%	-5.2%	-4.2%	64.1*
COc1ccc(NCc2nc3ccccc3n2CCOc2ccc(C)cc2)cc1	35.4%	28.2*	?	-121.5%	-1.4%	47.4*
CN(C)CCCN1c2ccccc2Sc2ccc3ccccc3c21	·	·	-22.4%	·	·	·
CC1CCN(c2c(NCc3ccc(C(=O)N(C)C4CCCCC4)cc3)c(=O)c2=O)CC1	-19.3%	-1.2	5.6%	-0.3%	8.28µM*	13.6
Cc1ccc(CSc2ccc(-c3cccs3)nn2)cc1	150.3%	46.2*	2.8%	20.7%	149.5%	46.7*
Cc1cc2ccccc2n1CCNC(=O)c1cccs1	?	17.0*	?	-1.9%	-74.1%	31.5*
CCOc1ccc(-c2nc(-c3cccnc3)no2)cc1	156.4%	30.7*	-8.4%	-13.6%	173.3%	23.1*
CCOC(=O)C1CCN(S(=O)(=O)c2ccc3c(c2)CC(=O)N3)CC1	0.0%	1.2	0.8%	3.0%	11.7µM*	-2.4
